Results taken from PubChem BioAssay.
Active and inactive are the calls of the source.

experiment: PSAC antagonists in infected red cells, primary screen, cell-based, P. falciparum Indochina, OD700, 2 h (AID 1155);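 note: lysis reports solute entry through the parasite surface anion channel PSAC; channel blockers reduce lysis of infected cells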; details: P. falciparum Indochina infected erythrocytes, osmotic lysis OD700; higher = more signal, called active from +8 up or from −8 down

SMILES	z-score
CCCCC(=C=CC[C@@H](O)c1cccc(OCCO)c1)CCO	1.02 (inactive)
C=CCOC(=O)[C@@H]1[C@H]2C(=O)O[C@H](c3ccccc3)[C@H](c3ccccc3)N2[C@H](c2ccc(OCCOC(=O)[C@H]3C[C@H]4C(=O)NCC(=O)N4[C@H]3c3ccc(O)cc3)cc2)[C@@]12C(=O)Nc1ccc(I)cc12	2.39 (inactive)
CN1C=C(C(=O)OCCS(C)(=O)=O)C(C(=O)OCCS(C)(=O)=O)=CC(CCCO)=CC1c1ccc(CN2CCCC2)cc1 (stereo unspecified)	-0.162 (inactive)
COCCOC(=O)N1C(=O)[C@@]2(c3cc(C#CC4(O)CCCCCC4)ccc31)[C@H](C(=O)N1CCc3cc(OC)c(OC)cc3C1)[C@H]1C(=O)O[C@H](c3ccccc3)[C@H](c3ccccc3)N1[C@@H]2c1ccc(O)cc1	0.735 (inactive)
O=C1O[C@@H](c2ccccc2)[C@@H](c2ccccc2)N2[C@@H](c3ccc(OCCO)cc3)[C@]3(C(=O)Nc4ccc(C#CCCO)cc43)[C@@H](C(=O)Nc3nc4ccccc4s3)[C@H]12	-0.0042 (inactive)
COCCCNC(=O)[C@@H]1c2ccccc2C(=O)N(C2CCCCC2)[C@H]1c1ccc(CO)cc1	-0.0928 (inactive)
C=CC[C@]1(C(=O)NCc2ccccc2)COC(c2ccc(OCCCO)cc2)=N1	6.37 (inactive)
CN(C)CCCNC(=O)[C@@]1(Cc2ccccc2I)c2ccccc2C(=O)N(Cc2ccccc2)[C@H]1c1ccc(CO)cc1	0.614 (inactive)
COc1cccc(OC)c1C(=O)O[C@H]1[C@@H]2OC(=O)[C@H](Cc3cccc(Br)c3)C/C=C/C[C@@H](Cc3cccc(Br)c3)C(=O)O[C@H]2[C@@H](OC)O[C@@H]1CO	-0.0392 (inactive)
[N-]=[N+]=NCc1ccccc1C[C@]1(C(=O)NCc2ccccc2)N=C(c2ccc(OCCCO)cc2)O[C@H]1c1ccccc1CN=[N+]=[N-]	5.01 (inactive)
COCCOC(=O)N1C(=O)[C@@]2(c3cc(C#Cc4ccc(OC)cc4)ccc31)[C@H](c1ccc(OCCO)cc1)N1[C@H](c3ccccc3)[C@H](c3ccccc3)OC(=O)[C@H]1[C@@H]2C(=O)N1CCCCCCC1	0.481 (inactive)
Cc1ccc(S[C@]2(C(=O)NC3CC3)CC(=O)N(Cc3cc(C(F)(F)F)cc(C(F)(F)F)c3)[C@@H]2c2ccc(CO)cc2I)cc1	0.774 (inactive)
CC1(C)OC[C@@]23C=C(Br)[C@@H](C[C@H]12)[C@@]1(CO1)C3=O	0.355 (inactive)
CCOC(=O)C1=CC[C@@H](c2ccccc2)N(S(=O)(=O)c2ccc(C)cc2)[C@H]1C#N	1.91 (inactive)
COc1ccccc1CN1C(=O)c2ccccc2[C@](Cc2ccccc2I)(C(=O)NCCCN(C)C)[C@@H]1c1ccc(CO)cc1	-0.551 (inactive)
CCCC=C(CCC)[C@@H](NC(=O)c1ccco1)c1ccc(C(=O)OC)cc1	0.324 (inactive)
CC(C)(C)OC(=O)CC[C@]1(C(N)=O)N=C(c2ccc(OCCCO)cc2)O[C@H]1c1ccccc1CN=[N+]=[N-]	5.64 (inactive)
COc1ccc(NN2C(C(O)c3cc(C(F)(F)F)cc(C(F)(F)F)c3)C=CC3C(=O)N(C4CCCCC4)C(=O)C32)cc1 (stereo unspecified)	0.507 (inactive)

SMILES	z-score
COc1ccc(CCNC(=O)[C@@]2(C)c3ccccc3C(=O)N(Cc3cc(C(F)(F)F)cc(C(F)(F)F)c3)[C@H]2c2ccc(CO)cc2)cc1	0.566 (inactive)
CC(C)C(=C=CC[C@@H](O)c1ccc(OCCO)cc1)CCO	-0.421 (inactive)
C=CCC(OC(C)=O)[C@@H]1[C@@H](N(Cc2cc3ccccc3o2)C(=O)c2ccc(-c3ccccc3)cc2)c2cc(OCCCO)ccc2N1C(=O)c1ccc2ccccc2n1 (stereo partly specified)	0.698 (inactive)
CC(C)c1ccc(NN2C(C(O)C(C)C)C=CC3C(=O)N(c4ccccc4)C(=O)C32)cc1 (stereo unspecified)	0.83 (inactive)
CCCC[C@H]1OB(O)C[C@H]2C1=C(COC)C[C@H]1C(=O)C=CC(=O)[C@H]12	0.272 (inactive)
COc1ccc([Si](C)(C)[C@H]2[C@H](CCn3cc([C@H](O)c4ccccc4)nn3)O[C@@]3(C(=O)N(c4ccccc4)c4ccccc43)[C@@H]2C)cc1	1.67 (inactive)
N#Cc1ccc(C(O)C2C=CC3C(=O)NC(=O)C3N2Nc2ccccn2)cc1 (stereo unspecified)	-0.88 (inactive)
O=C1C2C=CC(C(O)c3cccs3)N(Nc3ccccc3)C2C(=O)N1c1ccccc1 (stereo unspecified)	0.52 (inactive)
CC(C)=CCN(C(=O)C#Cc1ccccc1)[C@H](CO)c1ccccc1	3.67 (inactive)
CCCC[C@@H]1C[C@H]1[C@@H](NC(=O)Cc1ccccc1)c1ccc(Cl)cc1	1.03 (inactive)
O=C1C2C=CC(C(O)c3ccc([N+](=O)[O-])cc3)N(Nc3ccccc3)C2C(=O)N1c1ccccc1 (stereo unspecified)	2.55 (inactive)
O=C1C2C=CC(C(O)C(c3ccccc3)c3ccccc3)N(Nc3ccccc3)C2C(=O)N1c1ccccc1 (stereo unspecified)	1.71 (inactive)
CC(C)CNC(=O)[C@@]1(C)c2ccccc2C(=O)N(Cc2cc(F)cc(C(F)(F)F)c2)[C@H]1c1ccc(CO)cc1	0.684 (inactive)
Cc1c(NC(=O)/C(C#N)=C/c2ccc(Cl)cc2)c(=O)n(-c2ccccc2)n1C	-0.238 (inactive)
CN1C(=O)[C@]2(CCS(=O)(=O)c3ccccc3)N=C(c3ccc(OCCCO)cc3)O[C@@H]2c2ccccc21	27.2 (active)
COc1cccc(C[C@H]2C[C@@H](CO[Si](C(C)C)(C(C)C)C(C)C)N3C(=O)[C@@]4(C(C)=O)O[C@@]23[C@@H]2C(=O)N(C)C(=O)[C@@H]24)c1	0.576 (inactive)
CC(=O)n1cc(C(O)C2C=CC3C(=O)N(c4ccccc4)C(=O)C3N2Nc2ccccc2F)c2ccccc21 (stereo unspecified)	1.04 (inactive)
CC=CC(O)C1C=CC2C(=O)N(C)C(=O)C2N1NC(=O)OC(C)(C)C (stereo unspecified)	0.43 (inactive)
